# Among all 330,000 compounds or so, about 10,000 (3%) were called active.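 How the source made its calls: active means inhibition of at least 50% at 8 µM in the primary screen; inactive means the rest.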 The sample as a whole holds a higher share of actives than the screen did.
# Target: Protein Mdm4 (Homo sapiens) + E3 ubiquitin-protein ligase Mdm2 (Homo sapiens) (UniProt O15151+Q00987)
# Assay: inhibitors of human Mdm2-MdmX association, primary screen, cell-based, luminescence, split luciferase, SaOS-2, uHTS (AID 485346)
# Conditions: SaOS-2 split-luciferase Mdm2/MdmX complementation, at 8 µM, hits give high values
# Chain of Protein Mdm4 (Homo sapiens) + E3 ubiquitin-protein ligase Mdm2 (Homo sapiens) (O15151 whole entry, looked up): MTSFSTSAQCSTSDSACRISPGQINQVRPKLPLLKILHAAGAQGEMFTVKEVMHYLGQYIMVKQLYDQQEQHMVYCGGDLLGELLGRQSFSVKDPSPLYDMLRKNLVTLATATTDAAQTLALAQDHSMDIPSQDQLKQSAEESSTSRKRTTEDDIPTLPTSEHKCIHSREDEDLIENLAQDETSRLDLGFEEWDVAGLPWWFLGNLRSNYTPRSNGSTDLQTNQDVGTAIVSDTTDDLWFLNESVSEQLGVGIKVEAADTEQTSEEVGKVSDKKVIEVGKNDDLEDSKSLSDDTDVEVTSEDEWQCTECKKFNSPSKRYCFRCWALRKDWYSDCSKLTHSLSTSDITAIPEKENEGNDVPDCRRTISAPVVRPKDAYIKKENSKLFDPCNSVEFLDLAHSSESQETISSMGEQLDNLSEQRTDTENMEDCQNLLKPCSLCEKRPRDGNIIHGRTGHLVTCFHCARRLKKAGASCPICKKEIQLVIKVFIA
# Chain of Protein Mdm4 (Homo sapiens) + E3 ubiquitin-protein ligase Mdm2 (Homo sapiens) (Q00987 whole entry, looked up): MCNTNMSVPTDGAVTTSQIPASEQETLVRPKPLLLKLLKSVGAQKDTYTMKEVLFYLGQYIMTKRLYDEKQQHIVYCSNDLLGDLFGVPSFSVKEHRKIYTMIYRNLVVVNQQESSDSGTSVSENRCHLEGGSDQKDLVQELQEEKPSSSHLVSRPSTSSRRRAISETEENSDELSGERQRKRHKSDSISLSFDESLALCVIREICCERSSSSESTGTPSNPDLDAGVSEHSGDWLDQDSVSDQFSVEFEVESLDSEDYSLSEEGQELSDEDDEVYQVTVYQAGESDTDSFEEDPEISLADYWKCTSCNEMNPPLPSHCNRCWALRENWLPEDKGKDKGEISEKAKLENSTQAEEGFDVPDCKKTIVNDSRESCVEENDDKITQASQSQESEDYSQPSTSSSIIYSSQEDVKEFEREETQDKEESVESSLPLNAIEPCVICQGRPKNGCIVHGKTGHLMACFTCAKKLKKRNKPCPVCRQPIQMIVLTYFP
row,Structure (SMILES),inhibition
1,Cc1cc(=O)oc2cc(OCCC[n+]3ccccc3)ccc12,-31% (inactive)
2,O=C1NC2(CCCCC2)N=C1c1ccccc1,4.91% (inactive)
3,CC#CC[N+](C)(C)CCCCCC,-0.896% (inactive)
4,CCCc1cc(=O)[nH]c(SCC(=O)Nc2ccc(C(=O)Nc3ccccc3OC)cc2)n1,21.4% (inactive)
5,CCNC(=O)COC(=O)/C=C/c1c(C)nn(Cc2cccc(OC)c2)c1Cl,11.4% (inactive)
6,Cc1ccc(CC(=O)N(C)CC(=O)N(CC(C)C)c2c(N)n(CC(C)C)c(=O)[nH]c2=O)cc1C,-20.2% (inactive)
7,COc1ccc(CCN(C)C(=O)C23CC4CC(CC(Cl)(C4)C2)C3)cc1OC,27.9% (inactive)
8,Cc1cccc(CN2CCC(CNC(=O)Nc3ccc(F)c(Cl)c3)CC2)c1,51.6% (active)
9,COc1ccc(-c2cc(C(=O)N(C)Cc3ccc(OC)c(OC)c3OC)c3ccccc3n2)cc1OC,63.2% (active)
10,Cc1ccc(-c2ccc(=O)n(CC(=O)NCCCN3CCCCC3)n2)cc1,2.15% (inactive)
11,Cc1c(C#N)c(NC(=O)c2ccccc2)n(Cc2ccccc2)c1C,29.1% (inactive)
12,CC(=O)NNc1cc(=O)c2c(=O)n(C)c(=O)n(C)c2[nH]1,-7.44% (inactive)
13,O=C(CCc1ccc(S(=O)(=O)N2CCOCC2)cc1)NN=C1CCCCCCC1,21.1% (inactive)
14,Cc1ccc(C(=O)Nc2ccc(NC(=O)c3cccs3)cc2)c(C)c1,-14.7% (inactive)
15,Cc1ccc(F)cc1S(=O)(=O)Nc1cccc(C(=O)N2CCCC(C(N)=O)C2)c1 (centres undefined),17.8% (inactive)
16,COc1ccc(COC(=O)NC(C(=O)O)c2ccccc2)cc1 (centres undefined),7.43% (inactive)
17,CN(CCc1ccccn1)C(=O)CCC1CCCN(Cc2ccccc2OC(F)F)C1 (centres undefined),-29.3% (inactive)
18,Cc1cccc(N2O[C@H]3C=CC2CCCC3)n1,15.6% (inactive)
19,OC(CNCC1CCCO1)Cn1c2ccc(Br)cc2c2cc(Br)ccc21 (centres undefined),101% (active)
20,COC(=O)c1ccc(COC(=O)c2cnc(Cl)c(Cl)c2)cc1,0.646% (inactive)
21,O=C(COC(=O)/C=C/c1ccc(Br)o1)Nc1cccc(S(=O)(=O)N2CCOCC2)c1,26.4% (inactive)
22,COC(=O)C[n+]1cccc2ccccc21,6.08% (inactive)
23,COc1cc(/C=N/NC(=O)Cc2ccccc2)cc(OC)c1OC,4.45% (inactive)

row,Structure (SMILES),inhibition
1,O=C(NNC1=C(C(=O)C(F)(F)F)CCC1)c1ccncc1,8.09% (inactive)
2,Cc1ccc(Cc2cnc(NC(=O)/C(C#N)=C/c3ccc(-c4cccc([N+](=O)[O-])c4)o3)s2)cc1,97.9% (active)
3,CC1=CC(C)(C)Nc2ccc(OC(=O)C(Cc3ccccc3)N3C(=O)C4CCCCC4C3=O)cc21 (centres undefined),42.7% (inactive)
4,CCCCCN(C(=O)CCC(=O)OCC(=O)NC1CCC(C)CC1)c1c(N)n(CCCC)c(=O)[nH]c1=O (centres undefined),-18.6% (inactive)
5,Cc1c(Cl)cccc1NC(=O)Nc1ccc(C(=O)N2CCCC2)cc1,41.9% (inactive)
6,CCc1ccccc1NC(=O)c1ccc2c(c1)CCN2S(C)(=O)=O,24.8% (inactive)
7,O=[N+]([O-])c1cccc2ncccc12,10.6% (inactive)
8,COc1cc2[nH]c(=S)n(Cc3ccc(F)cc3)c(=O)c2cc1OC,81.3% (active)
9,COc1ccc(-c2c(C)cc3oc(=O)cc(-c4ccccc4)c3c2C)cc1OC,7.66% (inactive)
10,O=C(C[C@H]1C/C=C\C[C@@H](NC(=O)OCC2c3ccccc3-c3ccccc32)C(=O)O[C@@H](c2ccccc2)CNC1=O)N[C@H](CO)Cc1ccccc1,99.8% (active)
11,Cc1c(CNCCc2ccccc2)c(C(=O)O)c(C)n1-c1ccccc1,8.96% (inactive)
12,COc1ccc(-c2cn3ccc(C)cc3n2)cc1,33.6% (inactive)
13,O=C(CCCn1c(=O)[nH]c2cc(Cl)ccc2c1=O)NCCN1CCN(c2ccccc2)CC1,9.17% (inactive)
14,CC(=O)c1nc2ccccc2n1Cc1ccccc1,4.16% (inactive)
15,COCCN1C(=O)N(c2ccc(Cl)cc2)C(=O)C1CC(=O)Nc1cc(OC)cc(OC)c1 (centres undefined),22.4% (inactive)
16,Cc1ccc(-c2csc(NC3OC(=O)c4ccccc43)n2)cc1 (centres undefined),63.6% (active)
17,O=C(Cc1ccc(Cl)c(Cl)c1)Nc1ccc(SC(F)F)cc1,72.9% (active)
18,O=C(O)CS/C(=C\c1ccc(F)cc1)c1nc2ccccc2s1,21.7% (inactive)
19,CC(C)(C)OC(=O)NCCCCCC(=O)N/N=C/c1coc2ccccc2c1=O,19.7% (inactive)
20,CC(C)NC(=O)N1CCN(c2ccncc2S(=O)(=O)N2CCCCC2)CC1,14.5% (inactive)
21,COc1cc(SC)ccc1C(=O)Nc1cc(C)ccn1,-133% (inactive)
22,COCc1[nH]nc2c1C(C1C=CCCC1)C(C#N)=C(N)O2 (centres undefined),23.8% (inactive)
23,CCCC(O)(CCC)C(=O)NN(C(=O)CCl)c1cccc(C)c1,94% (active)

row,Structure (SMILES),inhibition
1,CCOC(=O)C1=C(C)N=C2c3ccccc3C(=O)C2C1c1ccc(Br)cc1 (centres undefined),24% (inactive)
2,CCc1cccc(NC(=O)CCC(=O)O)c1,3.13% (inactive)
3,O=C(NNc1cc(Cl)ccc1Cl)c1cccnc1Cl,9.63% (inactive)
4,Cc1ccc(C(=O)/C=C/c2c(C)nn(-c3ccccc3)c2Cl)cc1,7.37% (inactive)
5,Cc1cc(-c2ccc(S(=O)(=O)N3CCc4ccccc4C3)s2)on1,-2.71% (inactive)
6,C=CCn1c(SCC(=O)NCCCO)nc2sc3c(c2c1=O)CCC3,0.393% (inactive)
7,COCc1cc(C)nc(Nc2cc(C)ccc2C)c1C#N,17.9% (inactive)
8,CC(OC(=O)c1cc2ccccc2o1)C(=O)Nc1ccc(N2CCOCC2)cc1 (centres undefined),11.3% (inactive)
9,COc1ccccc1NS(=O)(=O)c1ccc(C(=O)N2CCN(c3ccccc3O)CC2)cc1,19.3% (inactive)
10,COc1cccc(CNC(=O)c2n[nH]c3ccccc23)c1,-9.68% (inactive)
11,C=CCOc1ccc(/C=C/C(=O)OC(C)C(=O)Nc2ccc(NC(C)=O)cc2)cc1 (centres undefined),4.16% (inactive)
12,CCN(CC)CCC(c1ccc2c(c1)OCO2)c1c(OC)cc(OC)c2c(-c3ccccc3)cc(=O)oc12 (centres undefined),76.1% (active)
13,O=C(/C=C/c1ccc([N+](=O)[O-])o1)NNC(=O)c1ccc(F)cc1,40% (inactive)
14,Cn1cc(/C=C/c2nc3ccccc3c(=O)n2-c2cccc([N+](=O)[O-])c2)c2ccccc21,72.2% (active)
15,O=C(COC(=O)c1cc(-c2cccs2)nn1-c1ccccc1)Nc1cc([N+](=O)[O-])ccc1Cl,-2.96% (inactive)
16,Nc1nc(NC(=O)/C=C/c2ccc(F)cc2)nn1-c1ccccc1,36.3% (inactive)
17,Cc1cccc(NC(=O)Nc2cccc(Oc3c(F)c(F)c(F)c(F)c3F)c2)c1,74.3% (active)
18,CNc1ccc(SC#N)cc1,0.392% (inactive)
19,Cc1ccc(S(=O)(=O)NCC(=O)Nc2ccc3c(c2)OCCO3)cc1,10% (inactive)
20,COc1cccc(CC(=O)OCC(=O)NCc2ccc3c(c2)OCO3)c1,1.87% (inactive)
21,CCOC(=O)c1c(-c2cccc(C)c2)csc1NC(=O)c1c(-c2ccccc2)noc1C,94.3% (active)
22,C=CCSc1ccc(S(=O)(=O)N2CCN(C)CC2)cn1,13.1% (inactive)
23,Cc1ccc(-c2cn3cc(C)ccc3n2)cc1,89.4% (active)

row,Structure (SMILES),inhibition
1,COc1ccc2[nH]c3c(c2c1)CCN1C(=O)C(CC(=O)NCc2cccc(C(F)(F)F)c2)C[C@H](C(=O)N2CCOCC2)[C@@]31C (some centres undefined),17.2% (inactive)
2,C=CCN(CC=C)S(=O)(=O)c1ccc(C(=O)Nc2nc3c(s2)CCc2ccccc2-3)cc1,58.5% (active)
3,CCOc1ccccc1OCCCNCc1ccccc1,-6.93% (inactive)
4,CCOc1ccc(C2c3[nH]c4ccccc4c3CCN2Cc2cn(CC)nc2C)cc1 (centres undefined),12.1% (inactive)
5,CCNC(=O)N(CC)C[C@H]1N[C@@](CC)(C(=O)OC)[C@H]2C(=O)N(Cc3ccccc3)C(=O)[C@@H]12,13.8% (inactive)
6,Cc1ccc(C(=O)NCCNC(=O)c2cnccn2)cc1,18.3% (inactive)
7,COCCN1C(=O)N[C@@H](c2ccccc2)C(C(=O)OC)=C1C,-16.5% (inactive)
8,Cc1cccc(NC(=O)C2CCN(S(=O)(=O)c3cccc4cccnc34)CC2)c1,14% (inactive)
9,CC1=C(C(N)=O)C(c2ccc3c(c2)OCO3)n2nc(-c3cccc(C)c3)nc2N1 (centres undefined),7.35% (inactive)
10,C=C1CCN([C@H](C(=O)NCc2cc(OC)c(OC)c(OC)c2)C(C)C)S(=O)(=O)c2ccccc21,-24.7% (inactive)
11,N#Cc1ccc(Oc2ccc(C(F)(F)F)cc2NC(=O)c2ccc(F)cc2)cc1,9.08% (inactive)
12,COc1ccc(C(=O)/C=C/Nc2ccccn2)cc1,56.3% (active)
13,Cc1ccc(S(=O)(=O)c2nnn3c2nc(N2CCN(c4ccccn4)CC2)c2ccccc23)cc1,10.2% (inactive)
14,Cc1cc(C(=O)CSc2nc(N)cc(=O)[nH]2)c(C)n1Cc1ccco1,22.2% (inactive)
15,O=C(NCc1ccccc1CN1CCCC1)C1CCN(S(=O)(=O)c2ccc(Cl)cc2)CC1,3.2% (inactive)
16,CN(C)S(=O)(=O)c1ccc(N2CCCC2)c(C(=O)Nc2ccc(Br)cc2F)c1,16.4% (inactive)
17,CCO[C@H]1OC(C(=O)O)=C[C@@H](C2CCCCC2)[C@@H]1CCCO,-5.58% (inactive)
18,Cc1cc(=O)[nH]c2nnnn12,6.21% (inactive)
19,O=C(NCCCN1CCOCC1)c1ccc2c(c1)N(Cc1cccc(F)c1)C(=O)c1ccccc1S2,13.8% (inactive)
20,CC(=O)Nc1ccc(S(=O)(=O)Nc2cc(C)cn(Cc3ccc(C)cc3)c2=O)cc1,17.7% (inactive)

# Reference: PubChem BioAssay AID485346 (Sanford-Burnham Center for Chemical Genomics, 2010)
